About 8,800 targets were measured; listed, in parts, are those with a hit and a random draw of the rest. About 0.5% of all pairs of compound and target were hits. Unmarked numbers belong to inactive results.

Sequence of UniProt P48729 (P48729 whole entry, looked up): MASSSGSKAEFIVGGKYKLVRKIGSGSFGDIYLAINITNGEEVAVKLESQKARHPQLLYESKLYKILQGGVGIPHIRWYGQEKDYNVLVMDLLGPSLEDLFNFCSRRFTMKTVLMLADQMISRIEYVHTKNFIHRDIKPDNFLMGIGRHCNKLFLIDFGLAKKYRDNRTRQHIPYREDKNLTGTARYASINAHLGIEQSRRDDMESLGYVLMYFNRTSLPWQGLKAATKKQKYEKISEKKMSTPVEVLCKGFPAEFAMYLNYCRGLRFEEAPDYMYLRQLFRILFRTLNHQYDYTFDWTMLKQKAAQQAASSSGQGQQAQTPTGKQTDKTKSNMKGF
Sequence of UniProt Q6ZPD9 (Q6ZPD9 whole entry, looked up): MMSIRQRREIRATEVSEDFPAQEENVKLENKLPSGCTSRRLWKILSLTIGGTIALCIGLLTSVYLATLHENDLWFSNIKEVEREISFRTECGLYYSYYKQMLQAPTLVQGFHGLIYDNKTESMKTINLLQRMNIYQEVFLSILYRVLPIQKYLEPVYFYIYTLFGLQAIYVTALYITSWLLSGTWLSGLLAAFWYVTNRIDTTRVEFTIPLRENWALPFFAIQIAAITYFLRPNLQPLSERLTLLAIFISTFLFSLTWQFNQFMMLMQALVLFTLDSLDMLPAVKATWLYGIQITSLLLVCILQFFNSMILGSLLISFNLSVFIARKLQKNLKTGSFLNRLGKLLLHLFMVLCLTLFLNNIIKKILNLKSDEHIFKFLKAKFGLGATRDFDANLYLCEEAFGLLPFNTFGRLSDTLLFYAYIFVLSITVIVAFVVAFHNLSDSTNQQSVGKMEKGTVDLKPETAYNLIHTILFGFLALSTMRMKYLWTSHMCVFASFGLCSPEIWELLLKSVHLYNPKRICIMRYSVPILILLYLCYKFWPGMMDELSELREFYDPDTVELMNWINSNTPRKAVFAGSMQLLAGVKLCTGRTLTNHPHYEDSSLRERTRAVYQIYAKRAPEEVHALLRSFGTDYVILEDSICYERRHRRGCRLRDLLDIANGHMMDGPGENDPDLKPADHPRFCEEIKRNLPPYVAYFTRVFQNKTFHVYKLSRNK
Sequence of UniProt Q96SQ9 (Q96SQ9 whole entry, looked up): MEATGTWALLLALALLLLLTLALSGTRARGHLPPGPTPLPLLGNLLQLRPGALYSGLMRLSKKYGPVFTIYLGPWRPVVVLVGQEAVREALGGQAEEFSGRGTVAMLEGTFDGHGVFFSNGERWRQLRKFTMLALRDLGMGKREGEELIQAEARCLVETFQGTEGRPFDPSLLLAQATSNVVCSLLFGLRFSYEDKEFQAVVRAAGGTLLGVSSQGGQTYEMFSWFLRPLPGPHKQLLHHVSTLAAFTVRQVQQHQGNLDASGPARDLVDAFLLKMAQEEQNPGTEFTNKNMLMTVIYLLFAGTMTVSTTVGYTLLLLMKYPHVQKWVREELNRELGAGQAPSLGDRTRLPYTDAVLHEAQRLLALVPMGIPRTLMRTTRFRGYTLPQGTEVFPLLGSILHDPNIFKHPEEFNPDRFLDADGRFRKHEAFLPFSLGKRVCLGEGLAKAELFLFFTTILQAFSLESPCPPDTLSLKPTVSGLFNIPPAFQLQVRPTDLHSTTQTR
Sequence of UniProt Q9BW66 (Q9BW66 whole entry, looked up): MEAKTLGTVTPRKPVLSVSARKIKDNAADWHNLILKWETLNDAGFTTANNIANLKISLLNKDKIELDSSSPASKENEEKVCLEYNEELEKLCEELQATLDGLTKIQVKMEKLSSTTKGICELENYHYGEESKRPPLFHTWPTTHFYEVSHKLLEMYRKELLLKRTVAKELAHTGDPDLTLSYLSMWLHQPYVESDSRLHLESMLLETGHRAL
Sequence of UniProt O14810 (O14810 whole entry, looked up): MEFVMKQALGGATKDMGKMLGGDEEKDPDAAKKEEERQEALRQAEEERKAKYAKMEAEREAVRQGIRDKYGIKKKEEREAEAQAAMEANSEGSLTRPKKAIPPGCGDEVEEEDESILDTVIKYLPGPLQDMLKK
Sequence of UniProt Q99715 (Q99715 whole entry, looked up): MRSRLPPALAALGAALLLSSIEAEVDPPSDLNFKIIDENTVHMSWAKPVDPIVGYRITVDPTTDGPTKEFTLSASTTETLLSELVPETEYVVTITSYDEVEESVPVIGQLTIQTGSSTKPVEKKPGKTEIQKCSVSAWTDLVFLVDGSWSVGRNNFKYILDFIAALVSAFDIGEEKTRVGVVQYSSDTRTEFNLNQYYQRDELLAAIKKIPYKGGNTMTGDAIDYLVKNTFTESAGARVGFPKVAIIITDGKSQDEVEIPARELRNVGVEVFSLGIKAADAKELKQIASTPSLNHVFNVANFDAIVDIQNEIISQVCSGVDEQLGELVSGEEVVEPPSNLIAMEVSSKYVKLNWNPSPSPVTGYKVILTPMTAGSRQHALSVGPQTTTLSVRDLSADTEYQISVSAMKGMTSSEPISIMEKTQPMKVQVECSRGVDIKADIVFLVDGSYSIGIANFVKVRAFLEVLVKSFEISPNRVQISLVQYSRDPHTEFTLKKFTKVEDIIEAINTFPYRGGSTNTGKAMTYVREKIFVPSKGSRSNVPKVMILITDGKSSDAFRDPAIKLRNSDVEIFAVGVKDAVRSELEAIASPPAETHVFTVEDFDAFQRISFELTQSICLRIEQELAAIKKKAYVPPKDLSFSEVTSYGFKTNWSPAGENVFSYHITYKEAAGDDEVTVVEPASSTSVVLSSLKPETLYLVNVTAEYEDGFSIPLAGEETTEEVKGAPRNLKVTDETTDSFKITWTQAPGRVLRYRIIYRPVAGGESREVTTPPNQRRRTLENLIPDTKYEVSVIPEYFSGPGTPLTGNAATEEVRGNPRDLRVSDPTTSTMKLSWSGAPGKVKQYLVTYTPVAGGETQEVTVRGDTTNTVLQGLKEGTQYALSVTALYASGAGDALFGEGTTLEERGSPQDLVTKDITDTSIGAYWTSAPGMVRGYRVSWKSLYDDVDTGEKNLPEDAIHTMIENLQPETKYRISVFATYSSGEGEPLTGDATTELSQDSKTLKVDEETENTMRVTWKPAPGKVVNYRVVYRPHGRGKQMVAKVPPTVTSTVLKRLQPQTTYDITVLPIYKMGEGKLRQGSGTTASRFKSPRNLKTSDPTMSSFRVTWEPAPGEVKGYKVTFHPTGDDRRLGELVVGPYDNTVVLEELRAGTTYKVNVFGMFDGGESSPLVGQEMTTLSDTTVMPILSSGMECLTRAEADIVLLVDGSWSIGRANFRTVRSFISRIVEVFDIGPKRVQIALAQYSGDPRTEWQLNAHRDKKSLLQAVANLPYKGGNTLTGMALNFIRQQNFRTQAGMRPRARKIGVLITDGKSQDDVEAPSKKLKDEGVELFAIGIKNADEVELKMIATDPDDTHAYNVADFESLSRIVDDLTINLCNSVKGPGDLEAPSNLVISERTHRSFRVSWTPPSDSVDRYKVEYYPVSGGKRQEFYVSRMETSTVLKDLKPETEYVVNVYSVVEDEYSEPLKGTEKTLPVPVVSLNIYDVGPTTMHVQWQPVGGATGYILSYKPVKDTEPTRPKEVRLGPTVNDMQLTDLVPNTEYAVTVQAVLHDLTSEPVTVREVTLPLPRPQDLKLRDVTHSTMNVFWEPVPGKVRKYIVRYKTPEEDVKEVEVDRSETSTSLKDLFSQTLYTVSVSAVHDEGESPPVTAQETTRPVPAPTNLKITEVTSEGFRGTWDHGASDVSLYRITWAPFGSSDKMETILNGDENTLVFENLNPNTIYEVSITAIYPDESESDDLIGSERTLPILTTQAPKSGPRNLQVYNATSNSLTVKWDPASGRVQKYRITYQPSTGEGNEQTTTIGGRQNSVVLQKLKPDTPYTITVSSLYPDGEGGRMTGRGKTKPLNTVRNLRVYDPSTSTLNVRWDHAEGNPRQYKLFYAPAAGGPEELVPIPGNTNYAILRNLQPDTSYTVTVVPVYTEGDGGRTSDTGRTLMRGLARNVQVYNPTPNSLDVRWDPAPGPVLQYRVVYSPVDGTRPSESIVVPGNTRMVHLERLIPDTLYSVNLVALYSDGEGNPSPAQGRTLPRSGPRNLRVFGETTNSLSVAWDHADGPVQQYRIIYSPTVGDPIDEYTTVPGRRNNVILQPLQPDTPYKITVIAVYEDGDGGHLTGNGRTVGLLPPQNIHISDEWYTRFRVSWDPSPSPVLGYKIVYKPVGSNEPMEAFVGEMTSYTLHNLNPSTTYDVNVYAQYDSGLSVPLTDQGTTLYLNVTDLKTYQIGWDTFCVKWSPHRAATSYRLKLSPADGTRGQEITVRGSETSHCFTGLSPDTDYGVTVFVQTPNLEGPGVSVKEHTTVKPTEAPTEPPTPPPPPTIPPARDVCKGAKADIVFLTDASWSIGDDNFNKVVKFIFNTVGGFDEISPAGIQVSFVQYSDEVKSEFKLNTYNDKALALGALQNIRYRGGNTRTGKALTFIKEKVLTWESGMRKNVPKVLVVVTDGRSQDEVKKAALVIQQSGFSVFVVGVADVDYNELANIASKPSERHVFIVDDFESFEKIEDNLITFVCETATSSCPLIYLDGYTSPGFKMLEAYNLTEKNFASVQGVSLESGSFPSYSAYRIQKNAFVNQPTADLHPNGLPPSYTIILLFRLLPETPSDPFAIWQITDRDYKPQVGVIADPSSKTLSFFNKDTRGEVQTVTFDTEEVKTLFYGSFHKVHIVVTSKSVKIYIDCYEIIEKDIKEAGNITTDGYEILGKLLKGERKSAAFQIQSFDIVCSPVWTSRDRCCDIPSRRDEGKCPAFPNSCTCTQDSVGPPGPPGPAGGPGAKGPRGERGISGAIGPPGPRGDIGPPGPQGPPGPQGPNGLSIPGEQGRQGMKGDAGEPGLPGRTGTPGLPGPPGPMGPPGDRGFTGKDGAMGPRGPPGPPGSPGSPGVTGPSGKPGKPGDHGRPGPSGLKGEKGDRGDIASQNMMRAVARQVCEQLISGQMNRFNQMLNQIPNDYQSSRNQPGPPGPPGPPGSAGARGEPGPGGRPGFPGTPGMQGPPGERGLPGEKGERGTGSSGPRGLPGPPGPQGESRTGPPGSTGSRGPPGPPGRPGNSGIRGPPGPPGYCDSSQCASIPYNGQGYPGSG
Sequence of UniProt O95715 (O95715 whole entry, looked up): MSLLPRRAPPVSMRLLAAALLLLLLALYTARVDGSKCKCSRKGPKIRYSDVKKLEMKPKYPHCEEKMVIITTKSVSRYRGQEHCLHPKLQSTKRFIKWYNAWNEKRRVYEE

Compound in the first assay: CNC(=O)C1=CC=CC=C1NC2=NC(=NC=C2Cl)NC3=C(C=C(C=C3)N4CCOCC4)OC
The experiment in a line: log2 fold change, soluble protein after heating vs DMSO (PISA); higher = thermal stabilisation; K562 lysate, 10 uM; active = over 0.2 and 3.5 SD of the protein, either way, in both replicates (recomputed). The gist of the method: (§1)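 Quantification was by TMTpro 16plex LC-MS/MS with equalised channel sums, applied to the supernatant after 21,000xg for 90 min. Samples were crude K562 extract at 1 mg/mL protein in PBS pH 7.4 with 1 mM MgCl2, treated with 10 μM compound for 30 min, heated for 3 min across 48°C-58°C, pooled and brought to 0.5% NP-40 at 4°C. Values are log-two fold changes in thermal stability relative to solvent controls, from duplicates.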
On to COL12A1 (UniProt Q99715), for which the log2 fold change was 0.095.
Take CNIH4 (UniProt Q9P003): the log2 fold change was 0.048.
As to CHFR (UniProt Q96EP1), the log2 fold change is 0.004.
For the target DHRS13 (UniProt Q6UX07), the log2 fold change is -0.083.
CLIP1 isoform 2 (UniProt P30622): the log2 fold change is -0.085.
Regarding CYP4V2 (UniProt Q6ZWL3), the log2 fold change was -0.007.
Take DALRD3 (UniProt Q5D0E6): the log2 fold change was -0.026.
Consider COPS9 (UniProt Q8WXC6), for which the log2 fold change was 0.087.
Still for that read-out and setting: the figure for CNOT2 (UniProt F8VRS8) is 0.004; for CSAD isoform 3 (UniProt Q9Y600) it is -0.044.
With DONSON (UniProt Q9NYP3), the log2 fold change was 0.069.
Turning to CYP2S1 isoform 2 (UniProt Q96SQ9), the log2 fold change was -0.085.
With CLASP1 isoform 4 (UniProt Q7Z460), the log2 fold change is 0.046.
The same measure, in the same setting: the figure for COL6A3 (UniProt P12111) is -0.126.
Turning to CRLS1 (UniProt Q9UJA2), the log2 fold change is 0.068.
Turning to DHX32 (UniProt Q7L7V1), the log2 fold change is 0.044.
As for DNM2 isoform 4 (UniProt P50570), the log2 fold change is -0.278.
DPY19L3 (UniProt Q6ZPD9): the log2 fold change is -0.105.

Compound in the next assay: CNC(=O)c1ccc(Nc2ncc(C(F)(F)F)c(NCc3nccnc3N(C)S(C)(=O)=O)n2)cc1 [defactinib]
The assay is described as above. The method in brief: as §1
Take COL12A1 (UniProt Q99715): the log2 fold change was -0.059.
On to CNIH4 (UniProt Q9P003), for which the log2 fold change is 0.442.
On the same count and under the same terms, the figure for CHFR (UniProt Q96EP1) is -0.61 (active); for DALRD3 (UniProt Q5D0E6) it is 0.033; for CSNK1A1 (UniProt P48729) it is 0.077.
Take CLASP2 (UniProt O75122): the log2 fold change was 0.002.
On to CPLX1 (UniProt O14810), for which the log2 fold change is 0.144.
Take CYP2S1 isoform 2 (UniProt Q96SQ9): the log2 fold change was -0.022.
Same read-out and setting: the result for CLASP1 isoform 4 (UniProt Q7Z460) reads 0.223.
Still for that read-out and setting: the result for CXCL14 (UniProt O95715) reads -0.235.
Consider DHX32 (UniProt Q7L7V1), for which the log2 fold change is -0.043.
Regarding CSNK1D (UniProt P48730), the log2 fold change was 0.103.
Turning to CINP isoform 3 (UniProt Q9BW66), the log2 fold change is -0.056.
On to DESI2 (UniProt Q9BSY9), for which the log2 fold change was 0.016.
As to CLIP1, A0A3B3ITA2, the log2 fold change was -0.077.
Regarding DPY19L3 (UniProt Q6ZPD9), the log2 fold change is -0.039.

Compound in a further assay: CNc1nc(-c2ccc3c(N)n[nH]c3c2)cc(N2C[C@@H](C(=O)NC3CCCCC3)CC[C@H]2C)n1
Described as above. The method in brief: as §1
Take COL12A1 (UniProt Q99715): the log2 fold change is 0.531.
Take DDR1 isoform 5 (UniProt Q08345): the log2 fold change is 0.147.
On to CNIH4 (UniProt Q9P003), for which the log2 fold change is 0.049.
For the target CHFR (UniProt Q96EP1), the log2 fold change is -0.032.
As for DHRS13 (UniProt Q6UX07), the log2 fold change is 0.004.
CSNK1A1 isoform 3 (UniProt P48729): the log2 fold change is 0.068.
On to CLIP1 isoform 2 (UniProt P30622), for which the log2 fold change is 0.088.
Regarding CYP4V2 (UniProt Q6ZWL3), the log2 fold change is 0.045.
Take DLGAP5 isoform 3 (UniProt Q15398): the log2 fold change is -0.051.
As to CSNK1A1 (UniProt P48729), the log2 fold change is 0.019.
Same read-out and setting: the result for CHMP4A (UniProt H0YIN6) reads 0.528; that for DONSON (UniProt Q9NYP3), 0.005.
For CPLX1 (UniProt O14810), the log2 fold change is -0.127.
As to CYP2S1 isoform 2 (UniProt Q96SQ9), the log2 fold change was -0.151.
Consider COL6A3 (UniProt P12111), for which the log2 fold change was 0.13.
Consider CSNK1D (UniProt P48730), for which the log2 fold change is -0.091.
With CINP isoform 3 (UniProt Q9BW66), the log2 fold change was 0.028.
Consider DNM2 isoform 4 (UniProt P50570), for which the log2 fold change was 0.055.

Compound in the next assay: COC(=O)N[C@@H](C)CNc1nccc(-c2cn(C(C)C)nc2-c2cc(Cl)cc(NS(C)(=O)=O)c2F)n1 [encorafenib]
The assay is described as above. The gist of the method:
as §1
Regarding COL12A1 (UniProt Q99715), the log2 fold change is 0.003.
Consider DDR1 isoform 5 (UniProt Q08345), for which the log2 fold change was 0.044.
On to CNIH4 (UniProt Q9P003), for which the log2 fold change was 0.06.
On to CHFR (UniProt Q96EP1), for which the log2 fold change is 0.063.
Still for that read-out and setting: the figure for CLIP1 isoform 2 (UniProt P30622) is -0.012; for DALRD3 (UniProt Q5D0E6) it is 0.054.
Still for that read-out and setting: the figure for CSNK1A1 (UniProt P48729) is 0.081; for CLASP2 (UniProt O75122) it is 0.058.
Regarding CPLX1 (UniProt O14810), the log2 fold change was -0.017.
As for CYP2S1 isoform 2 (UniProt Q96SQ9), the log2 fold change is 0.024.
Still for that read-out and setting: the figure for CXCL14 (UniProt O95715) is -0.034; for CSRP2 (UniProt Q16527) it is -0.046.
Turning to DHX32 (UniProt Q7L7V1), the log2 fold change is 0.062.
Still for that read-out and setting: the result for CSNK1D (UniProt P48730) reads 0.041.
Consider CINP isoform 3 (UniProt Q9BW66), for which the log2 fold change is 0.003.
The same measure, in the same setting: the figure for DNM2 isoform 4 (UniProt P50570) is 0.13; for DESI2 (UniProt Q9BSY9) it is -0.057; for DPY19L3 (UniProt Q6ZPD9) it is 0.

The record behind these values is the supplement of paper PMC10849652.
